Screening data as filed in PubChem BioAssay.
Shown are actives, neighbours in structure and some others; about 2.4% of the full set was active somewhere.
D2 antag: antagonizes the human D2 dopamine receptor; inhibition, % at 10 µM; AID 485344; P14416; HEK293 TREx D2 cells, calcium flux, dopamine EC80; hit rate 2% among 340,000; in the data active = inhibition above about 30%; inactive = below that, where a call was filed; also: 0% is about no effect
Target sequence (P14416 whole entry, looked up): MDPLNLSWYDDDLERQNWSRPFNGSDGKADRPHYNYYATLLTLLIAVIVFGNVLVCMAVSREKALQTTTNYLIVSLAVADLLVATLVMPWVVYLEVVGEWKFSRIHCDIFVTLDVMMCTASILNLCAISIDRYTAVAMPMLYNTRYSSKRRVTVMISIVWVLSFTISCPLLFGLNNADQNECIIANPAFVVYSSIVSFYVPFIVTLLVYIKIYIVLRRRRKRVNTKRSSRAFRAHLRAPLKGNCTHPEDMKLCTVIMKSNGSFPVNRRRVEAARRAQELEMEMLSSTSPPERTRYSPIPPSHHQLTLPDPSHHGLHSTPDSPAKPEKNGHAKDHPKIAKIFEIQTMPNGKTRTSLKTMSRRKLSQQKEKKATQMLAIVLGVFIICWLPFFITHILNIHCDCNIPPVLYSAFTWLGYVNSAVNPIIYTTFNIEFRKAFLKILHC
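Read-out: kinetic calcium fluorescence (1 cycle/s) in inducible HEK293 T-REx D2 cells after an EC80 dopamine addition that followed 180 s compound preincubation. Loss of the dopamine response indicates antagonism.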
D2 ag-1: agonists of human D2 dopamine receptor (beta-arrestin); DiscoveRx PathHunter D2 beta-arrestin, luminescence, 90 min; 100% = 57 uM dopamine signal; hit rate 0.084% among 360,000; activation, % (test concentration not listed); P14416; in the data active = activation above about 40%; inconclusive = between about 15% and that limit
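DiscoveRx PathHunter D2 beta-arrestin cells (2,100/well) attached overnight, then compound-stimulated 90 min at 37 C in HBSS/10 mM HEPES/0.1% Tween-20 buffer; beta-galactosidase complementation read by luminescence after 1 h at ambient temperature. Dopamine 57 uM final (EC100) as control.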
D2 PAM-1: D2 dopamine receptor (human) potentiation | HEK293 T-REx D2, calcium flux, EC20 dopamine potentiation | P14416 | hit rate 0.34% among 340,000 | potentiation, % at 10 µM;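 active = potentiation over 3 SD above the plate norm, cut at about 30% in these data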; also: 0% is about no effect
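Potentiation of an EC20 dopamine calcium response is measured in a force-coupled, tetracycline-inducible Hek293 Trex D2 line. Compound-only kinetic reads over 180 s flag agonists before dopamine addition.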
D2 ag-2: agonists of human D2 dopamine receptor; hit rate 0.53% among 340,000; activation, % at 2 µM; AID 485358; HEK293 T-REx D2 cells, calcium flux agonist mode; P14416;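 active = activation over 3 SD above normal in the single-dose calcium agonist read, cut at about 30% in these data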; also: 0% is about no effect
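Tetracycline-induced HEK293 Trex cells with D2 receptor force-coupled to calcium signaling, plated overnight at 30 C and loaded with no-wash calcium dye. Calcium flux read kinetically for 180 s after compound addition; responses flag agonists.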
D2 PAM-2: potentiates the human D2 dopamine receptor allosterically; DiscoveRx D2 beta-arrestin cells, luminescence, 90 min; 100% = 57 uM dopamine signal; potentiation, % (concentration not given with the values); hit rate 0.23% among 360,000; AID 624464; in the data active = potentiation above about 50%; inconclusive = mostly about 30% to 49%
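PathHunter beta-arrestin assay in DiscoveRx D2 cells. Compounds were added with an EC20 of dopamine (50 nM final) for 90 min at 37 deg C. Luminescence was read 1 h after detection reagent, with 57 uM dopamine as the EC100 control.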
Active calls of the source: *; u = inconclusive; x = not tested or not shown.

SMILES	D2 antag	D2 ag-1	D2 PAM-1	D2 ag-2	D2 PAM-2
COc1ccc(S(=O)(=O)/C(C#N)=C/Nc2ccccc2F)cc1	40*	1	-2	0	-6
NC(=O)COC(=O)c1c2c(nc3ccccc13)CCCCC2	x	-6	x	x	-3
COc1ccc(C(=O)COc2nc(C)cc(C)c2C#N)cc1	35*	-4	0	0	-4
O=C(CSc1ccc(Br)cc1)NCC(c1ccco1)N1CCCCC1 (stereo not given)	39*	-4	0	0	3
C1=C(c2cc3ccccc3cn2)CCCC1	x	-2	x	x	-7
COc1cccc(C(=O)NC2CC3CCC(C2)N3Cc2ccccc2)c1 (stereo not given)	96*	0	-14	1	-6
Clc1ccccc1OCCN1CCCCC1	44*	-4	-33	1	-37
O=C(Nc1nc(-c2ccccc2)cs1)c1ccco1	28	1	-8	-1	-7
Cc1ccc(S(=O)(=O)Nc2cc3c(C(=O)Nc4ccccc4)c(C)oc3c3ccccc23)cc1	0	13	-3	1	84*
Cc1cccc(-n2nnc(C(=O)NCc3ccccn3)c2N)c1	31*	1	-2	0	-7
C=CCn1c(SCc2ccc(C(=O)NCCO)cc2)nc2sc(C)c(C)c2c1=O	1	-2	31*	-1	3
Brc1ccc(NC2=Nc3ccccc3CC2)cc1	8	0	-14	1	-8
O=C(NC1CCN(C(=O)NCc2ccccc2)CC1)c1cccc(F)c1	2	-3	x	1	-3
O=C(NC(=S)N1CCN(c2ccc([N+](=O)[O-])cc2)CC1)c1ccccc1	31*	3	-3	0	-2
CCC1CCCCN1CCCNC(=O)CSc1nc2nc(C)c(Cc3ccccc3Cl)c(C)n2n1 (stereo not given)	-6	-5	31*	0	-17
Nc1ccc2c(c1)Cc1cc([N+](=O)[O-])ccc1-2	13	-7	-8	47*	-12
CCOC(=O)c1c(C)n(-c2ccc(C)cc2)c2ccc(O)c(CN(C)C)c12	40*	4	-10	0	-8
CCN1CCCC1CNC(=O)c1cc(OC)c(OC)c(OC)c1 (stereo not given)	-19	0	-21	1	-37
Cc1cccc(-c2nc(CSCC(=O)NCCc3ccc(Cl)cc3)c(C)o2)c1	x	x	1	x	x
CCC(CC)C(=O)N(c1ccc(F)cc1)C1C=CS(=O)(=O)C1 (stereo not given)	73*	2	1	1	-7
CC(C)c1ccc(OCC(O)CN2CCN(c3ccc(F)cc3)CC2)cc1 (stereo not given)	x	x	-16	29	x
COc1ccc2[nH]cc(C(O)CN3CCN(c4ccccc4F)CC3)c2c1 (stereo not given)	33*	-3	-13	13	-16
COc1cccc2cc(C(=O)NCc3ccccn3)c(=O)oc12	44*	-2	-4	0	8
O=[N+]([O-])c1cccc(-c2ccc(C(=S)N3CCOCC3)o2)c1	61*	1	-1	0	6
CCOc1ccc(-c2c(C(=O)N/N=C(\C)c3cccs3)nnn2-c2nonc2N)cc1	-17	-9	74*	4	-5
SMILES	D2 antag	D2 ag-1	D2 PAM-1	D2 ag-2	D2 PAM-2
CN(C)c1ccc(NC(=O)Cn2c(SCc3ccc(F)cc3)nc3cccnc32)cc1	x	x	20	-1	x
O=C1CC(NS(=O)(=O)c2ccc([N+](=O)[O-])cc2)CN1c1cccc(F)c1 (stereo not given)	-7	8	42*	0	22
COc1ccc(C(=O)Nc2c(O)ccc3ccccc23)cc1OC	x	0	x	x	17
COCCN(C(=O)c1ccc(-c2ccc([N+](=O)[O-])cc2)o1)c1c(N)n(CC(C)C)c(=O)[nH]c1=O	x	-4	x	x	-23
CCOc1ccccc1C(=O)NCc1ccc2c(c1)CCN2C(C)=O	x	x	0	x	x
COCCNC(=O)c1cccc(OC2CCN(Cc3cccc(C(C)=O)c3)CC2)c1	6	-6	-6	1	-2
COc1ccc([N+](=O)[O-])cc1NC(=O)C(C)N1CCCC1 (stereo not given)	31*	-6	-11	0	-24
COc1cccc(NC(=O)CSc2nccn2C2CCCC2)c1	x	x	-3	0	x
O=C(Nc1ccc(NC(=O)c2ccc([N+](=O)[O-])o2)cc1Cl)c1ccco1	40*	14	-22	1	13
O=C(Nc1ccc(N2CCCCC2)cc1)c1cccnc1	34*	3	-8	0	12
CCN1c2ccccc2-c2nc(SCC(=O)NCc3ccccc3)ncc2S1(=O)=O	x	x	7	0	x
CCCCS(=O)(=O)N1C2=NC(C(=O)OC)=C(C(=O)OC)[C@@H]3N(C)c4ccc(OC)cc4[C@]23C[C@H]1C(=O)OC	34*	-3	3	0	-4
CC(Sc1n[nH]c(-c2ccccc2F)n1)C(=O)Nc1ccc(S(N)(=O)=O)cc1 (stereo not given)	-2	-3	8	1	-17
Cn1c(=O)[nH]c(=O)c2c1nc(N1CCOCC1)n2CCSc1nnnn1-c1ccccc1	37*	6	-7	0	-7
CC(=O)c1ccc(OCC(=O)NC2CCCCCC2)cc1	-3	-1	31*	0	4
CC1(C)Cc2cccc(C(=O)NC3CCN(Cc4ccccc4)CC3)c2O1	73*	0	-19	0	-21
CC(C)CN1C(=O)c2ccc(C(=O)NCc3ccccn3)cc2C1=O	4	-2	0	1	-6
O=C(CC1SCCNC1=O)Nc1cc(Cl)cc(Cl)c1 (stereo not given)	x	-1	x	x	-6
O=C(NC(=S)NCc1ccccc1)c1ccccc1	36*	1	9	-1	-8
CC(=O)N1c2ccc(S(=O)(=O)N(C)C3CCCCC3)cc2CC1C (stereo not given)	-7	-2	30*	0	-11
CC(=O)Nc1cc[n+](C(C)C(=O)c2ccc(Br)cc2)cc1 (stereo not given)	54*	-4	-23	0	-25
COCC(=O)Nc1ncc(S(=O)(=O)c2ccc([N+](=O)[O-])cc2)s1	3	u	-3	0	u
O=C(Cn1c(=O)[nH]c2ccccc2c1=O)N1CCN(Cc2ccc3c(c2)OCO3)CC1	4	1	1	1	-21
CCNc1nc(N)c(C(=C(C#N)C#N)c2ccccc2)s1	45*	-3	-18	-1	-39
CCCOc1ccc(-c2c(C(=O)N/N=C/c3ccc(C)cc3)nnn2-c2nonc2N)cc1	4	-4	5	6	1
CCOc1ccc(-c2c(C(=O)N/N=C/c3ccc(Cl)cc3)nnn2-c2nonc2N)cc1	-10	6	84*	0	0
O=c1cc(N2CCCC2)[nH]c(=O)n1-c1ccc(Cl)cc1	1	-6	-5	0	-5
